# Source: PubChem BioAssay (Tox21)
# Activity calls are given as the source filed them. Calls come from the whole dose curve; as a rule, active = well fitted curve in the direction sought with a large enough effect in the repeat runs; inconclusive = weak or mixed curves; inactive = flat fitted curve, though single readings scatter.
# Experiment: qHTS assay to test for compound auto fluorescence at 590 nm (red) in HepG2 cells (AID 720674)
# Conditions: HepG2 autofluorescence, red 540/590 nm, 1 h; series mostly up to 91.3 µM; fluorescence, relative to Rose Bengal: at the top concentration
# From the text: U.S. Tox21 Program National Center for Advancing Translational Sciences [NCATS] NIH Chemical Genomics Center [NCGC] U.S. Environmental Protection Agency [EPA] National Institutes of Environmental Health Sciences [NIEHS] National Toxicology Program [NTP] U.S. Food and Drug Administration [FDA] Tox21 Assay Overview: Compound auto fluorescence often interferes with screening of the compound library against various biological targets and signaling pathways. Some of these compounds may have fluorophoric properties. Such properties may interfere with the assay outputs resulting in false positives and/or negatives. To decrease such complications and ensure the compound activities are relevant in terms of biological response, the Tox21 10K compound library was screened for auto fluorescence. From the fluorophores used as reporter signals in our screening assays, the auto fluorescence equivalencies of compounds against three fluorophores have been evaluated: Triamterene, Fluorescein and Rose Bengal sodium for blue, green and red fluorescence, respectively. The fluorescence intensities were measured using Excitation/Emission wavelengths at 405/460nm, 485/535nm and 540/590nm for blue, green and red labels, respectively. This assay includes the red fluorescence data.
# Tox21 Assay Protocol Summary: 2,000 HepG2 cells in 5 uL of culture medium (MEM containing 10% FBS) per well were dispensed into black wall/clear bottom 1536-well plates using a Multidrop Combi Dispenser (ThermoFisher Scientific, Waltham, MA). The assay plates were incubated overnight at 37 C to allow cell attachment to the well bottom, followed by the transfer of 23 nL compound or DMSO vehicle by a pintool work station (Kalypsys , San Diego, CA). After the assay plates were incubated for 1 hr at 37 C and 5% CO2, fluorescence intensities in the assay plates were measured by an Envision (PerkinElmer, Shelton, CT) plate reader using three labels for measuring blue, green and red fluorescence at […] 460, 535 and 590 nm respectively.
# % is set by controls: 0 for no effect and ±100 for the full control effect.
SMILES,outcome,"fluorescence, relative to Rose Bengal"
Clc1ccc(C(c2ccccc2Cl)C(Cl)(Cl)Cl)cc1 (stereo not given),inactive,
O=C/C(Cl)=C(/Cl)C(=O)O,inactive,
Nc1ccc(Sc2ccc(N)cc2)cc1,,-0.5% (inactive)
CCCCCCCCCCCCCCCC[n+]1ccccc1,inactive,
Oc1cc(Cl)c(Cl)c(Cl)c1,,0.047% (inactive)
O=C1NCN(c2ccccc2)C12CCN(CC1COc3ccccc3O1)CC2 (stereo not given),,0.0519% [at 46 µM] (inactive)
CC(=O)c1cc(C(C)(C)C)cc2c1CCC2(C)C,,0.269% (inactive)
N#CCCC(Br)(C#N)CBr (stereo not given),,0.0778% (inactive)
O=C1c2ccccc2C(=O)C1C(=O)C(c1ccccc1)c1ccc(Cl)cc1 (stereo not given),,0.0494% (inactive)
c1ccc2c(c1)[nH]c1cnccc12,,-0.0385% (inactive)
COc1cc(N)c(Cl)cc1C(=O)NC1CN2CCC1CC2 (stereo not given),,0.0113% [at 46 µM] (inactive)
CN(C)c1ccc(N=Nc2ccccc2)cc1,,-0.0102% (inactive)
C[C@@H]1O[C@@H](O[C@H]2C[C@@H](O)[C@]3(CO)[C@H]4[C@H](O)C[C@]5(C)[C@@H](C6=CC(=O)OC6)CC[C@]5(O)[C@@H]4CC[C@]3(O)C2)[C@H](O)[C@H](O)[C@H]1O,inactive,
[CH3][Hg][Cl],,0.182% (inactive)
CC(=O)/C=C/c1ccc2c(c1)OCO2,,-0.0325% (inactive)
CCCCCCCCCCCCCCC(Br)C(=O)O (stereo not given),,0.0618% (inactive)
Clc1ccc(COC(Cn2ccnc2)c2ccc(Cl)cc2Cl)cc1 (stereo not given),inactive,
[Cl][Sb]([Cl])[Cl],,-0.0807% (inactive)
Cc1cc(C)c(C2=C(OC(=O)CC(C)(C)C)C3(CCCC3)OC2=O)c(C)c1,,0.115% [at 95.7 µM] (inactive)
[Cd+2].[Cl-].[Cl-],inactive,

SMILES,outcome,"fluorescence, relative to Rose Bengal"
CC(C)OS(C)(=O)=O,,0.0122% (inactive)
c1ccc(OCC2CO2)cc1 (stereo not given),,0.106% (inactive)
OC(c1ccc(Cl)cc1)(c1ccc(Cl)cc1)C(Cl)(Cl)Cl,,-0.0416% (inactive)
O=c1ssc(Cl)c1Cl,,0.0214% (inactive)
CCC(C)c1cc([N+](=O)[O-])cc([N+](=O)[O-])c1OC(=O)C=C(C)C (stereo not given),,0.0161% (inactive)
Oc1ccc2ccc3cccc4ccc1c2c34,,0.322% (inactive)
C[C@H]1O[C@@H](O[C@H]2[C@@H](O)C[C@H](O[C@H]3[C@@H](O)C[C@H](O[C@H]4CC[C@@]5(C)[C@H](CC[C@@H]6[C@@H]5CC[C@]5(C)[C@@H](C7=CC(=O)OC7)CC[C@]65O)C4)O[C@@H]3C)O[C@@H]2C)C[C@H](O)[C@@H]1O,inactive,
O=C(Nc1ccc2[nH]ccc2c1)c1cc2cc(F)ccc2n1Cc1cccc(F)c1,,0.442% (inactive)
O=C(O)COc1nc(Cl)c(Cl)cc1Cl,,-0.259% [at 95.7 µM] (inactive)
CCCCCCCCCCCCBr,,-0.0336% (inactive)
c1ccc2cc3c(cc2c1)-c1cccc2cccc-3c12,,0.0579% (inactive)
CCC[CH2][Sn]([CH2]CCC)([CH2]CCC)[O]C(=O)c1ccccc1,,-0.263% (inactive)
CCCOCC(=Nc1ccc(Cl)cc1C(F)(F)F)n1ccnc1,,-0.0725% (inactive)
CCOP(=O)(NC(C)C)Oc1ccc(SC)c(C)c1 (stereo not given),,0.561% (inactive)
COC12CC[C@@]3(C[C@@H]1C(C)(O)C(C)(C)C)[C@H]1Cc4ccc(O)c5c4[C@@]3(CCN1CC1CC1)[C@H]2O5 (stereo not given in full),,0.235% (inactive)
CC(=O)O[C@H]1CC[C@@]2(C)C(=CC[C@@H]3[C@@H]2CC[C@]2(C)C(=O)CC[C@@H]32)C1,inactive,
CCCCOCN(C(=O)CCl)c1c(CC)cccc1CC,,0.0055% (inactive)
N#CC(Cl)Cl,,0.255% (inactive)
COC(=O)N(C(=O)N1CO[C@@]2(C(=O)OC)Cc3cc(Cl)ccc3C2=N1)c1ccc(OC(F)(F)F)cc1,,0.0903% (inactive)
CC(C)OC(=O)C(O)(c1ccc(Cl)cc1)c1ccc(Cl)cc1,,-0.0604% (inactive)
